# PubChem BioAssay AID1851 (National Center for Advancing Translational Sciences (NCATS), 2009)
# Where “and” joins values, the source holds several entries; their conditions need not be identical. Identical values can stand only once. The campaign covered roughly 16,000 compounds. About 5,100 (32%) were called active. Roughly 25% stayed inconclusive and do not appear here. Some of the results follow. A number with no mark means an inactive call. Calls come from the whole dose curve; as a rule, active = well fitted curve in the direction sought with a large enough effect; inconclusive = small, poorly fitted or top-dose-only effect, or effect the other way; inactive = no such curve, though single readings can be large or run the other way.
# Target: Cytochrome P450 3A4 (Homo sapiens) (UniProt P08684)
# Test: Cytochrome panel assay with activity outcomes
# Conditions: recombinant CYP, pro-luciferin dealkylation, luminescence, p450-cyp3a4; series mostly up to 57.1 µM
# % is set by controls: 0 for no effect and ±100 for the full control effect.
# Cytochrome P450 3A4 (Homo sapiens), sequence (P08684 whole entry, looked up): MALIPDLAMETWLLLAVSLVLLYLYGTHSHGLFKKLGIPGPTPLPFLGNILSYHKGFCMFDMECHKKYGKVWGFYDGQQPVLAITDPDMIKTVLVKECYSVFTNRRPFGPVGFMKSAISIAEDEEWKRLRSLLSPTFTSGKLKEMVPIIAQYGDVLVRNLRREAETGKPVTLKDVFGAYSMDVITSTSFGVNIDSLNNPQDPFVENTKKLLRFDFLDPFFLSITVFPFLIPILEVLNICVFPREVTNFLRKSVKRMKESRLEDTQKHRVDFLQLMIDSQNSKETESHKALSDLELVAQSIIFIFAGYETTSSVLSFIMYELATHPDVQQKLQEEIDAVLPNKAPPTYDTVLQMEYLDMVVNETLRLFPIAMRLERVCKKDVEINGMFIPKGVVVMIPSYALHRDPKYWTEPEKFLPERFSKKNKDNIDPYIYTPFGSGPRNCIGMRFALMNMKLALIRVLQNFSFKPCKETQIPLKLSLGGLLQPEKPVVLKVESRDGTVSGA
Structure (SMILES),AC50,"activity, negative = inhibition"
CCCCCC1=C2CNC(Cc3ccccc3)(C(=O)OC)C=C2C(C)C1=O (configuration not stated),15.8 µM (active),–
Cc1ccc(C(=O)c2cn(-c3ccc(F)c(Cl)c3)nn2)cc1,inactive,–
CCN(CC)c1nc(Nc2ccccc2)nc(Oc2ccc(C(=O)OC)cc2)n1,inactive,–
N[C@@H](Cc1[nH]nc2ccccc12)C(=O)O,–,-7.68% [at 11.4 µM]
Cn1c(CN2CCCC2)nc2cc(NC(=O)C3CCCCC3)ccc21,inactive,–
O=c1c(-c2cccs2)nc2cnc(N3CCNCC3)nc2n1C1CC1,6.31 µM (active),–
CCOC(=O)Cn1c(=O)oc2cc(S(=O)(=O)NCCc3ccc(OCC)c(OCC)c3)ccc21,12.6 µM (active),–
CCN1C(=O)[C@H]2[C@H]3[C@H](O)[C@H](O)C/C(=N/OC[C@@H](O)COCc4ccco4)[C@@H]3CC[C@@H]2C1=O,–,-23.4% [at 11.4 µM] and -18.4% [at 11.4 µM]
CCOC(=O)CSc1nc(-c2ccccc2)nc2ccccc12,inactive,–
O=C(NCc1ccc(F)cc1)C(c1ccncc1)N(C(=O)c1csnn1)C1CC1 (configuration not stated),2 µM (active),–
Cc1cc(=O)oc(C)c1C(=O)NCc1ccccn1,inactive,–
O=C(CSCc1ccccc1Cl)NN1C(=O)c2ccccc2C1=O,14.1 µM (active),–
N#Cc1cccc(-c2nc3cnc(Nc4ccccc4)nc3n(C[C@H]3CCCO3)c2=O)c1,inactive,–
CC(N)=O,inactive,–
Oc1ccc(CNCc2ccccc2)c2cccnc12,–,-8.41% [at 11.4 µM]
CCN1C(=O)[C@H]2[C@H]3[C@H](O)[C@H](O)C/C(=N/NC(=O)OCc4ccccc4)[C@H]3CC[C@@H]2C1=O,–,-12.4% [at 11.4 µM]
Nc1nnnn1/N=C\c1ccc(Cl)c([N+](=O)[O-])c1,inactive,–
Cc1noc(C)c1-c1nc(N2CCOCC2)c2ccccc2n1,6.31 µM (active),–
N#Cc1ccc(C(c2nnnn2Cc2ccccc2)N2CCCC2)cc1 (configuration not stated),7.94 µM (active),–
Cc1cc(C(=O)Nc2c(C)n(C)n(-c3ccccc3)c2=O)c2ccccc2n1,inactive,–
CCn1c(N)nc2ccccc21,inactive,–
Cc1ccc(NC(=O)c2cc([N+](=O)[O-])ccc2NCc2cccnc2)cc1Cl,3.98 µM (active),–
O=S(=O)(Nc1ccc(Cc2ccncc2)cc1)c1ccc(Br)cc1,0.355 µM (active),–
N/C(=N\OC(=O)c1cc(-c2ccccc2)nc2ccccc12)c1ccc(Cl)cc1,inactive,–
c1ccc2c(c1)ncn2-c1ccc(-c2ccnc(-c3ccncc3)n2)cc1,0.501 µM (active),–
COc1ccc2nc(NCN3C(=O)c4ccccc4C3=O)sc2c1,–,-27.9% [at 11.4 µM]

Structure (SMILES),AC50,"activity, negative = inhibition"
C=C[C@@]1(C)CC(=O)[C@@]2(O)[C@@]3(C)[C@@H](O)CCC(C)(C)[C@@H]3[C@H](OC(=O)CCN(C)C)[C@H](OC(C)=O)[C@@]2(C)O1,2.51 µM (active),–
CN(C)S(=O)(=O)c1nc(Cl)c2[nH]cnc2n1,–,-5.34% [at 11.4 µM]
COc1ccc(S(=O)(=O)N2CCCN(CC(=O)Nc3ccc(OC)c(Cl)c3)CC2)cc1,7.94 µM (active),–
c1ccc(CNc2ncncc2-c2ccc3c(c2)OCO3)cc1,0.501 µM (active),–
Clc1ccc(-c2nnc(-c3ccc(Br)cc3)c(N3CCSCC3)n2)cc1,inactive,–
O=C(Cn1c(=O)n(Cc2ccco2)c(=O)c2c3c(sc21)CCCCC3)c1ccccc1,14.1 µM (active),–
Cn1nc(C(F)(F)F)c(C(=O)Nc2ccc(F)cc2F)c1Sc1cccc(C(F)(F)F)c1,6.31 µM (active),–
Cc1oc(=O)c(NC(=O)c2ccccc2)cc1C(=O)c1ccccc1,7.94 µM (active),–
O=C(c1ccncc1)N1CCC2(CCN(Cc3ccccc3)CC2)CC1,15.8 µM (active),–
c1cncc(-c2ccc3ncnc(N4CCNCC4)c3c2)c1,12.6 µM (active),–
CCN1CCN(Cc2ccc(NC(=O)Nc3cccs3)cc2)CC1,inactive,–
COc1ccc(O[C@H]2C=C[C@@H](c3ccccc3)O[C@H]2CO/N=C\C[C@@H]2C=C[C@H](OC(C)=O)[C@H](COC(C)=O)O2)cc1,3.98 µM (active),–
Nc1nc(Br)c2c(F)cccc2c1-c1ccc(Cl)cc1,20 µM (active),–
Cc1noc(N)c1C(=O)Nc1ccc(F)cc1,–,11.9% [at 2.29 µM]
COC(=O)c1cc(C#N)c(Oc2ccc(OC)cc2)nc1C,14.1 µM (active),–
N[C@@H](Cn1ccc(=O)n(Cc2ccccc2C(=O)O)c1=O)C(=O)O,inactive,–
CN(C)c1ccc(-c2nc(-n3ccnc3)c3ccccc3n2)cc1,0.631 µM (active),–
Cc1cc(O)c(/C=N/Nc2cccc(Cl)c2)c(=O)o1,5.62 µM (active),–
CNCCc1ccccn1,inactive,–
O=C(c1cccc(F)c1)N1CCC2(CCCN(Cc3nccs3)C2)CC1,10 µM (active),–
CCOC(=O)N1CCN(C(=O)C(CC)n2nc(C)c3sc4ccccc4c3c2=O)CC1 (configuration not stated),7.08 µM (active),–
O=C(CCc1nc(-c2ccccc2)no1)NCCc1ccccc1,inactive,–
CCN(CC)c1ccc(C(=O)OCc2cc(=O)oc3cc(O)ccc23)cc1,6.31 µM (active),–
Cc1ccc2nc(-c3cccnc3)oc2c1,39.8 µM (active),–
O=C(NCc1ccccc1Cl)C1CCN(S(=O)(=O)N2CCC3(CC2)OCCO3)CC1,14.1 µM (active),–
Cn1c(=O)c(C(=O)CN2CCOCC2)c(N)n(Cc2ccccc2)c1=O,inactive,–
